Assay [1] has as its system Human papillomavirus type 1a protein E7 (residues 44-93). The assay is described as follows: small molecules binding HPV E7 44-93 – biochemical, small-molecule microarray, residues 44-93, 635 nm fluorescence, primary screen (AID 1108).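 Also: E7 fragment applied at 1 µg/mL in TBST for 1 h at 4 C; score combines spot fluorescence with its signal to noise ratio.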 The settings on record: fluorescence 635 nm, higher = more signal.
The nature of assay [2]: hepatitis C replication reporter changes, two-sided – Huh7 cells, luciferase reporter, HCV replication inhibitor project, primary screen (AID 1109).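 Also: huh7 hepatoma cells harbouring a luciferase neomycin HCV replicon reporter; luciferase luminescence as measure of HCV replicon replication; test concentration not given here.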 As to conditions: Huh7 HCV replicon luciferase reporter, 48 h; higher = more signal.
Assay [3] addresses Left-right determination factor 2 (Homo sapiens) (UniProt O00292). The assay is described as follows: small molecules binding LEFTY2 protein – biochemical, small-molecule microarray, 635 nm fluorescence scan, primary screen (AID 1110). The settings on record: higher = more signal.
Assay [4] concerns the target Calmodulin-1 (Homo sapiens) (UniProt P0DP23). The assay is described as follows: small molecules binding calmodulin-1 with EGTA – biochemical, small-molecule microarray, Cy5-labelled CALM1, profiling panel (AID 1111).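 Also: labelled calmodulin applied in Tris saline Tween buffer holding calcium plus EGTA and DTT.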 The settings on record: Cy5-CALM1 binding fluorescence, higher = more signal.
Assay [5] shares this target. Put plainly: small molecules binding Ca-loaded calmodulin-1 – biochemical, small-molecule microarray, Cy5-labelled CALM1, plus calcium, artefact control for SMM control-protein annotation, profiling panel (AID 1112).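 Also: score merges spot fluorescence with signal to noise from triplicate slides.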 As to conditions: Cy5-CALM1 binding fluorescence, higher = more signal.
A short description of assay [6]: probe aWnt5a binding to arrayed compounds – biochemical, biotinylated probe, 635/667 nm fluorescence, primary screen (AID 1113).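 Also: score merges 667 nm fluorescence intensity with signal-to-noise per printed feature.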 As to conditions: small-molecule microarray, higher = more signal.
Assay [7] is described as follows: probe aShh binding to arrayed compounds – biochemical, biotinylated probe, 635/667 nm fluorescence, primary screen (AID 1114).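 Also: probe is biotin-labelled aShh protein from a stem cell growth factor screen; measures binding of labelled protein to compounds printed on the slide; score merges feature fluorescence at 667 nm with signal-to-noise.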 As to conditions: small-molecule microarray, higher = more signal.
Assay [8] in a line: probe aNog binding to arrayed compounds – biochemical, biotinylated probe, 635/667 nm fluorescence, primary screen (AID 1115).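 Also: probe is biotinylated aNog protein used at 0.15 µg/mL for 1 h at 4 C; z-score combines 667 nm fluorescence of each spot with its signal to noise.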 As to conditions: small-molecule microarray, higher = more signal.
Assay [9] has as its target Torsin-1A-interacting protein 1 (Homo sapiens) (UniProt Q5JTV8). The assay is described as follows: compound microarray binding of lysate hLAP1 – cell lysate, small-molecule microarray, COS7 lysate, 635/667 nm fluorescence, primary screen (AID 1116). The settings on record: 635 nm fluorescence, higher = more signal.
For assay [10], the target named is Alpha-bungarotoxin (Bungarus multicinctus) (UniProt P60615). The assay is described as follows: compounds binding labelled alpha-BTX control protein – biochemical, small-molecule microarray, Alexa647 label, 635/667 nm fluorescence, artefact control for SMM control protein annotation, profiling panel (AID 1117). The settings on record: alpha-BTX-A647 binding fluorescence, higher = more signal.
Alpha-bungarotoxin (Bungarus multicinctus), sequence (P60615 whole entry, looked up): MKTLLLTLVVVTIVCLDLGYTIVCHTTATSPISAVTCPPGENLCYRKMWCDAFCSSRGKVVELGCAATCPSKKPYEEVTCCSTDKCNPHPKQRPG

Assay [11] addresses Albumin (Bos taurus) (UniProt P02769). Put plainly: compounds binding labelled BSA control protein – biochemical, small-molecule microarray, Alexa647 label, 635/667 nm fluorescence, artefact control for SMM control protein annotation, profiling panel (AID 1118).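 Also: score merges 667 nm emission intensity and signal-to-noise per printed compound spot.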 As to conditions: BSA-A647 binding, fluorescence 635 nm, higher = more signal.
Assay [12] is described as follows: probe aXIP binding to arrayed compounds – biochemical, NeuroSMM set, 635/667 nm fluorescence, primary screen (AID 1119).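 Also: probe is the protein aXip251-270 applied at 1 µg/mL to compound-printed slides; binding of probe to printed compounds measured as 667 nm fluorescence plus signal to noise.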 The settings on record: small-molecule microarray, higher = more signal, called active from +8 up or from −8 down.
Assay [13] can be described thus: probe aNOTCH3 binding on compound microarray – biochemical, small-molecule microarray, 635/667 nm fluorescence, primary screen (AID 1120).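 Also: probe is a biotin-tagged antibody raised against NOTCH3 rather than NOTCH3 protein; score merges spot fluorescence near 667 nm with spot signal to noise.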 As to conditions: higher = more signal.
Assay [14] can be described thus: probe aNOTCH2 binding on compound microarray – biochemical, small-molecule microarray, 635/667 nm fluorescence, primary screen (AID 1121).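 Also: score merges feature fluorescence read at 667 nm with its signal to noise.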 The settings on record: higher = more signal.
Assay [15] concerns the target Carbonic anhydrase 2 (Homo sapiens) (UniProt P00918). The assay is described as follows: compounds binding carbonic anhydrase 2 – biochemical, small-molecule microarray, Alexa647-labelled CAII, profiling panel (AID 1122). As to conditions: CAII-A647 binding fluorescence, higher = more signal.
Assay [16] can be described thus: COS7 lysate on small-molecule microarray, probe aHis, 635 nm (AID 1123).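 Also: z-score combines 667nm fluorescence intensity with signal-to-noise per printed compound spot.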 As to conditions: COS7 cell lysate, fluorescence, higher = more signal.
The nature of assay [17]: probe aLAP1 signal on lysate-treated microarray – cell lysate, small-molecule microarray, COS7 lysate, primary screen (AID 1124).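 Also: lysate comes from COS7 cells expressing LAP1 and is applied at 0.3 µg/mL; score merges spot fluorescence near 667 nm with signal-to-noise over triplicate slides.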 The settings on record: probe aLAP1, fluorescence, higher = more signal.
Assay [18] concerns Sam68 (KHDRBS1). Put plainly: compounds binding KHDRBS1 protein – biochemical, small-molecule microarray, 635 nm fluorescence, primary screen (AID 1125).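 Also: score merges 667 nm channel intensity with signal to noise over triplicate slides.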 The settings on record: higher = more signal.
For assay [19], the system named is Chordin-like protein 2 (CHRDL2). The assay is described as follows: compounds binding chordin-like 2 – biochemical, small-molecule microarray, 635 nm fluorescence, primary screen (AID 1126).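 Also: printed compound slides probed with Chrdl2 protein at 4 µg/mL for 1 h at 4 C; score merges 667 nm emission intensity with signal to noise over three replicate slides.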 The settings on record: fluorescence 635 nm, higher = more signal.
In assay [20] the target is Concanavalin-A (Canavalia ensiformis) (UniProt P02866). Put plainly: compounds binding concanavalin A lectin – biochemical, small-molecule microarray, Alexa647 label, 635 nm, artefact control for SMM control protein annotation, primary screen (AID 1127).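 Also: z combines 667 nm emission intensity with signal-to-noise across three replicate slides.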 As to conditions: ConA-A647 binding fluorescence, higher = more signal.
Concanavalin-A (Canavalia ensiformis), sequence (P02866 whole entry, looked up): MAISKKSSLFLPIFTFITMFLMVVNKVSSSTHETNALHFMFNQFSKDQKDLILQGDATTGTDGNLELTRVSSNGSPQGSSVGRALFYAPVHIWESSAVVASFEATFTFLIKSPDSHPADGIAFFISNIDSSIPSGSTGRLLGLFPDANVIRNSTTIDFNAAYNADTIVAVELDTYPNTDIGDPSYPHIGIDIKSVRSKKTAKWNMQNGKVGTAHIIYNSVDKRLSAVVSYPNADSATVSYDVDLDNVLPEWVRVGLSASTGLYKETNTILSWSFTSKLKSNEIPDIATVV

The source made the active and inactive calls.

This note sets out measurements from PubChem BioAssay.

Albumin (Bos taurus), sequence (P02769 whole entry, looked up): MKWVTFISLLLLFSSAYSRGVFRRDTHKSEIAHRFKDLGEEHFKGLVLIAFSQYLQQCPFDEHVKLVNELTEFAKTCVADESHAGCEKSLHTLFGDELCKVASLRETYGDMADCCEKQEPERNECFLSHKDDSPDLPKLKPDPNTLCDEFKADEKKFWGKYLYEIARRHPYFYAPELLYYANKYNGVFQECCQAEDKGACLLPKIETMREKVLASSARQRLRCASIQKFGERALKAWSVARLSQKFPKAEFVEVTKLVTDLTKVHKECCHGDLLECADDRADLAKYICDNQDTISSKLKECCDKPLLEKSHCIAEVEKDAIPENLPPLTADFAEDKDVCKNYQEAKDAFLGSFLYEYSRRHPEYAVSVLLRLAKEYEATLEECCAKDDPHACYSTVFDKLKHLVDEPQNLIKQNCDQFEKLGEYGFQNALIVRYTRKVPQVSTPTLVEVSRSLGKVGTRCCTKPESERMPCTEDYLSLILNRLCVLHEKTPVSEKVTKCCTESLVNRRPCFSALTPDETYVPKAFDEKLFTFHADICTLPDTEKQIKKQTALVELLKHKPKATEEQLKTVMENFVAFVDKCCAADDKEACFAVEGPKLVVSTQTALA
Left-right determination factor 2 (Homo sapiens), sequence (O00292 whole entry, looked up): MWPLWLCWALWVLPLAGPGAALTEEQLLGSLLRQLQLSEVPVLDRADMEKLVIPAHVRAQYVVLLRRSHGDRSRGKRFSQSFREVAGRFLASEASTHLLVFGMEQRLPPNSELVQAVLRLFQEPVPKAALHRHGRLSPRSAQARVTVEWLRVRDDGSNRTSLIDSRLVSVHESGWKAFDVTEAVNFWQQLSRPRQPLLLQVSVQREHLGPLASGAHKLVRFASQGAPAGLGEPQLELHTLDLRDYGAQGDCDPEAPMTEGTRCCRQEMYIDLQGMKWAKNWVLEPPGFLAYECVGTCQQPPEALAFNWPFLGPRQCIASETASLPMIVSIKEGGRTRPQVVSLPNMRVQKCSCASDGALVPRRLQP
Torsin-1A-interacting protein 1 (Homo sapiens), sequence (Q5JTV8 whole entry, looked up): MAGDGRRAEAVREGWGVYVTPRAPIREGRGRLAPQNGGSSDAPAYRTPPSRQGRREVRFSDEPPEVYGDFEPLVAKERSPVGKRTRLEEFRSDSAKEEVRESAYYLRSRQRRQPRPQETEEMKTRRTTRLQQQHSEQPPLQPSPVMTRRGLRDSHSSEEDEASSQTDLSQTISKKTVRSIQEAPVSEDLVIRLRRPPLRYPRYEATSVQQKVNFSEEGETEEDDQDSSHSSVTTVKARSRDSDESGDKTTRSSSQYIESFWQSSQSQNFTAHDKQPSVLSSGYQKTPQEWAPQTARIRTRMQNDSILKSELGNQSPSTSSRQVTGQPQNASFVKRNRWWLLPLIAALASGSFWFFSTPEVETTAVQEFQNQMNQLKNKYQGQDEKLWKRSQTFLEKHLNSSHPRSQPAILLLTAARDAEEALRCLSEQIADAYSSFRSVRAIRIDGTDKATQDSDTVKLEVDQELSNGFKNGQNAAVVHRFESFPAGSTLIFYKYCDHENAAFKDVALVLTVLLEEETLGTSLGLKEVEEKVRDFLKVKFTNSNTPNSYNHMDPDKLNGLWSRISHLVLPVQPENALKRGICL

`CN(C)CCCN1C(=O)[C@@]2(Cc3ccccc31)c1ccccc1C(=O)N(Cc1ccccc1)[C@H]2c1ccc(CO)cc1`: the composite z-score is 0.118 in assay [1]; -0.0359 in [3]; 0.505 in assay [4]; -0.258 in assay [5]; -0.252 in [6]; -0.289 in assay [7]. The composite z-score is -0.288 in assay [8]; -0.123 in [9]; 0.648 in assay [10]; -0.153 in [11]; -0.109 in assay [13]; -0.181 in assay [14]. Moreover, the composite z-score in assay [15] is -0.0077; in assay [16], -0.258; in assay [17], -0.485; in [18], 0.347; in assay [19] it was 0.757; in [20], 0.544. Further, the z-score in [2] was -1.2. Further, the composite Z-score in assay [12] was 0.634 (inactive).
On to `[N-]=[N+]=NCc1ccccc1[C@H]1OC(c2ccc(OCCCO)cc2)=N[C@@]1(Cc1ccccc1N=[N+]=[N-])C(=O)N1CCCCC1`, for which the composite z-score in [1] was 1.46; in assay [3], 0.291; in assay [4] it was 1; in [5], 0.289; in assay [6], 0.132; in assay [7], -0.157. Also, the composite z-score was 1.76 in assay [8]; 1.44 in assay [9]; 1.3 in assay [10]; -0.0584 in assay [11]; 0.374 in assay [13]; 0.104 in assay [14]. Further, the composite z-score in [15] was 0.559; in [16], 2.97; in assay [17] it was 0.608; in assay [18], 1.29; in [19], 0.0975; in assay [20], 0.988. The compound further had a z-score in assay [2] of -2.19. For the same compound, in [12], the composite Z-score was -0.202 (inactive).
Turning to `CO[C@H]1O[C@H](CO)[C@@H](OC(=O)Nc2cccc(F)c2)[C@H](OC(=O)Nc2ccc3c(c2)OCO3)[C@H]1OC(=O)Nc1ccc2c(c1)OCO2`, the composite z-score in assay [1] was 1.12; in assay [3] it was 0.0115; in [4] it was 0.67; in [5], -0.957; in assay [6], -0.0735; in [7], 0.0469. Also, the composite z-score in assay [8] is 0.201; in [9], 3.02; in assay [10], 0.972; in assay [11], 0.445; in assay [13], 0.0225; in assay [14], -0.0508. In addition, the composite z-score amounted to 0.728 in assay [15]; 2.23 in [16]; 0.315 in [17]; 1.3 in assay [18]; 0.163 in assay [19]; 0.731 in assay [20]. For the same compound, the z-score in [2] was -1.37. Besides, in [12], the composite Z-score is 0.859 (inactive).
For `COCCCNC(=O)[C@@H]1c2ccccc2C(=O)N(c2ccc(C)cn2)[C@H]1c1ccc(CO)cc1`, the composite z-score is -0.745 in [1]; -1.83 in [3]; -0.878 in assay [4]; -0.827 in assay [5]; -0.363 in assay [6]; -0.19 in assay [7]. The composite z-score was -0.244 in assay [8]; -2.83 in assay [9]; -0.958 in [10]; -0.767 in assay [11]; -0.644 in assay [13]; -0.18 in assay [14]. Moreover, the composite z-score in assay [15] is 0.0072; in assay [16], -0.908; in assay [17], -0.721; in [18] it was -1.42; in assay [19] it was -2.03; in assay [20], -0.482. Moreover, the z-score in assay [2] came to 0.176. The composite Z-score in assay [12] was 0.567 (inactive).
On to `[N-]=[N+]=Nc1ccccc1[C@H]1OC(c2ccc(OCCCO)cc2)=N[C@@]1(Cc1ccccc1)C(=O)NCc1ccccc1`, for which the composite z-score in assay [1] was 1.4; in assay [3], 0.364; in [4], 0.503; in [5], -0.171; in assay [6], -0.0492; in assay [7], 0.0723. The composite z-score was -0.261 in assay [8]; 0.832 in [9]; 0.421 in assay [10]; 0.713 in assay [11]; 0.256 in [13]; -0.0714 in [14]. Besides, the composite z-score in [15] is 0.497; in [16], 1.46; in assay [17], 0.112; in [18], 1.31; in assay [19], 0.125; in assay [20] it was 1.02. The z-score in [2] is -3.14. For the same compound, the composite Z-score in assay [12] is 1.76 (inactive).
